From PubChem BioAssay (NCI)
Several values for one entry are separate records, joined by “and”; a condition that tells them apart may be missing. Identical values can stand only once. About 83,000 compounds went through this panel and 20% of them were active in at least one assay; those are over-represented in the sample as a whole.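 Percent growth is the endpoint: 0 to 100 indicates growth inhibition (40 means 60% inhibition), 0 means no net growth, and negative values indicate cell death.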

Columns and labels:
Experiment in all cases: NCI-60 one-dose screen, 48 h (100 = growth as untreated, 0 = no growth, -100 = all killed)
Details in all cases: 10 µM unless noted; active = growth percent below 10; inactive = the rest
NCI-H23 lung = tested on: NCI-H23 lung
NCI-H226 lung = tested on: NCI-H226 lung
NCI-H322M lung = tested on: NCI-H322M lung
HOP-62 NSCLC = tested on: HOP-62 NSCLC
NCI-H460 lung = tested on: NCI-H460 lung
NCI-H522 lung = tested on: NCI-H522 lung
A549/ATCC NSCLC = tested on: A549/ATCC NSCLC
786-0 renal = tested on: 786-0 renal
COLO 205 colon = tested on: COLO 205 colon
HOP-92 NSCLC = tested on: HOP-92 NSCLC

Measured: growth

CCOC(=O)c1ccncc1
inactive: NCI-H23 lung 109% | NCI-H226 lung 91.3% | NCI-H322M lung 106% | HOP-62 NSCLC 98.5% | NCI-H460 lung 104% | NCI-H522 lung 98.3% | A549/ATCC NSCLC 104% | 786-0 renal 106%

O=[N+]([O-])c1ccc(NC2CCCCC2)nc1
inactive: NCI-H23 lung 93.2% and 96.9% | NCI-H226 lung 113% and 92.4% | NCI-H322M lung 117% and 105% | HOP-62 NSCLC 94.8% and 101% | NCI-H460 lung 108% and 105% | NCI-H522 lung 95.1% and 92.1% | A549/ATCC NSCLC 101% and 98.5% | 786-0 renal 103%

OCCCc1ccccc1
inactive: NCI-H23 lung 107% | NCI-H226 lung 99% | NCI-H322M lung 76.2% | HOP-62 NSCLC 101% | NCI-H460 lung 112% | NCI-H522 lung 110% | A549/ATCC NSCLC 99.8% | 786-0 renal 110% | COLO 205 colon 94.1%

Cc1nc2c(=O)[nH]c(=S)[nH]c2[nH]c1=O
inactive: NCI-H23 lung 108% and 101% | NCI-H226 lung 100% and 104% | NCI-H322M lung 98% and 111% | HOP-62 NSCLC 108% and 99.1% | NCI-H460 lung 106% and 110% | NCI-H522 lung 105% and 100% | A549/ATCC NSCLC 103% and 105% | 786-0 renal 112% and 107%

COc1ccc(S(=O)(=O)c2ccc(F)cc2)cc1
inactive: NCI-H23 lung 102% | NCI-H226 lung 97.1% | NCI-H322M lung 117% | HOP-62 NSCLC 109% | NCI-H460 lung 114% | NCI-H522 lung 83.3% | A549/ATCC NSCLC 82.4% | 786-0 renal 103% | COLO 205 colon 113%

CCNCc1ccccc1
inactive: NCI-H23 lung 91.4% | NCI-H226 lung 100% | NCI-H322M lung 100% | HOP-62 NSCLC 102% | NCI-H460 lung 109% | NCI-H522 lung 102% | A549/ATCC NSCLC 102% | 786-0 renal 103% | COLO 205 colon 107%

Cc1c(O)nc(N)[nH]c1=O
inactive: NCI-H23 lung 93.8% | NCI-H226 lung 106% | NCI-H322M lung 104% | HOP-62 NSCLC 99.7% | NCI-H460 lung 104% | NCI-H522 lung 99.5% | A549/ATCC NSCLC 99.9% | 786-0 renal 114% | COLO 205 colon 116%

CCC(C)(O)CCC(C)(O)CC (configuration not stated)
inactive: NCI-H23 lung 87.1% | NCI-H226 lung 108% | NCI-H322M lung 102% | HOP-62 NSCLC 93.5% | NCI-H460 lung 116% | HOP-92 NSCLC 104% | NCI-H522 lung 103% | A549/ATCC NSCLC 106% | 786-0 renal 99.3% | COLO 205 colon 108%

Oc1cccnc1CN1CCOCC1
inactive: NCI-H23 lung 110% and 95.7% | NCI-H226 lung 99.1% and 95.7% | NCI-H322M lung 98.3% and 102% | HOP-62 NSCLC 96.6% and 92.7% | NCI-H460 lung 114% and 109% | HOP-92 NSCLC 88.4% and 84.8% | NCI-H522 lung 93.8% and 120% | A549/ATCC NSCLC 102% and 96.5% | 786-0 renal 105% and 101% | COLO 205 colon 102% and 110%

Cn1c(-c2ccccc2)cc(=O)cc1-c1ccccc1
inactive: NCI-H23 lung 73.8% | NCI-H226 lung 101% | NCI-H322M lung 97% | HOP-62 NSCLC 98.3% | NCI-H460 lung 37.8% | NCI-H522 lung 56.4% | A549/ATCC NSCLC 96.4% | 786-0 renal 106% | COLO 205 colon 96.9%

CCC(=O)Oc1ccc(OCc2ccccc2)cc1
inactive: NCI-H23 lung 85.5% and 83.8% | NCI-H322M lung 120% and 92.3% | HOP-62 NSCLC 107% and 94.8% | NCI-H460 lung 99.4% and 93.7% | HOP-92 NSCLC 89.1% | NCI-H522 lung 88.3% and 77% | A549/ATCC NSCLC 99.7% and 102% | 786-0 renal 81.5% and 79.6% | COLO 205 colon 124% and 113%

O=C(O)c1ccc2c3ccc(C(=O)O)c4c(C(=O)O)ccc(c5ccc(C(=O)O)c1c25)c43
inactive: NCI-H23 lung 87.8% | NCI-H226 lung 92.2% | NCI-H322M lung 100% | HOP-62 NSCLC 92.4% | NCI-H460 lung 96.5% | NCI-H522 lung 95.3% | A549/ATCC NSCLC 92.1% | 786-0 renal 107% | COLO 205 colon 104%
